Data on 35 molecules can be found in PubChem BioAssay.

For the assay, the target named is NADPH oxidase 5 (Homo sapiens) (UniProt Q96PH1). Briefly: compounds shifting NOX5 Amplex Red fluorescence – cell-based, HEK293-NOX5, NOX inhibitor project, primary screen (AID 1161). To be noted: HEK293-NOX5, ionomycin, 45 min, higher = more signal.
Sequence of NADPH oxidase 5 (Homo sapiens) (Q96PH1 whole entry, looked up): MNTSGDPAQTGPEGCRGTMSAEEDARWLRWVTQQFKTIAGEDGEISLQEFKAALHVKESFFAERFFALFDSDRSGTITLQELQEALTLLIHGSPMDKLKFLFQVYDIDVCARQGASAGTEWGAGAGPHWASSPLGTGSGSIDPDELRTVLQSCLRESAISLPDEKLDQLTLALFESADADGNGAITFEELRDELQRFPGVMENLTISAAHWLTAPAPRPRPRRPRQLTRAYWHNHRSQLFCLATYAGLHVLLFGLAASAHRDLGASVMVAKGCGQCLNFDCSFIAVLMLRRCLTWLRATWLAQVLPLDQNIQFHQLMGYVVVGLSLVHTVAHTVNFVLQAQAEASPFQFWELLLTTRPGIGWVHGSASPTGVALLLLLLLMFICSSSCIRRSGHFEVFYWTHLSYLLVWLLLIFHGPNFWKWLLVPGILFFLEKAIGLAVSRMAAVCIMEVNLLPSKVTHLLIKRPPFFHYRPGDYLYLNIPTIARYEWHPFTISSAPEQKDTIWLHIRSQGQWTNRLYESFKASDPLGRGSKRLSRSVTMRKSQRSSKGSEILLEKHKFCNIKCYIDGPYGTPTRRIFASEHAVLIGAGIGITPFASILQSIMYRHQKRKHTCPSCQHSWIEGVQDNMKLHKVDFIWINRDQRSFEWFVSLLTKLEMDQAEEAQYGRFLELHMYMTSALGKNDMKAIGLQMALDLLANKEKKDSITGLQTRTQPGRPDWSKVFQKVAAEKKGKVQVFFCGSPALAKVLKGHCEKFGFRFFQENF
In the case of `COC(=O)C(CC#Cc1ccc2c(c1)[C@]1(C(=O)N2)[C@H](C(=O)NC[C@H](O)c2ccccc2)[C@H]2C(=O)O[C@H](c3ccccc3)[C@H](c3ccccc3)N2[C@@H]1c1ccccc1OCCO)C(=O)OC`, the z-score is -2.45.

In the case of `CN(C)CCCNC(=O)[C@@]1(Cc2ccccc2I)c2ccccc2C(=O)N(C2CCCCC2)[C@H]1c1ccc(CO)cc1`, the z-score was -3.65.

On to `CN1C(=O)C2C=CC(C(O)c3ccc(-c4ccccc4)s3)N(NC(=O)OC(C)(C)C)C2C1=O` (stereo not given), for which the z-score is -0.722.

With `CCCNC(=O)[C@@]1(Sc2ccc(C)cc2)CC(=O)N(Cc2ccccc2Cl)[C@@H]1c1ccc(CO)cc1I`, the z-score was found to be 1.87.

Consider `CN(C)c1ccc(C(O)C2C=CC3C(=O)N(Cc4ccccc4)C(=O)C3N2n2cnnc2)cc1` (stereo not given), for which the z-score stood at 0.36.

For `C[C@@H]1ON(c2ccccc2)[C@H](c2ccccc2)[C@H]1C(=O)O`, the z-score came out at 0.46.

As for `O=C1[C@H]2C=C(I)[C@H](C[C@@H]2c2ccccc2)[C@@]12CO2`, the z-score was -0.666.

In the case of `C=CCC(OC(C)=O)[C@@H]1[C@@H](N(Cc2ccc(-c3cccc(C(F)(F)F)c3)o2)C(=O)c2ccc(-c3ccccc3)cc2)c2cc(OCCCO)ccc2N1C(=O)c1ccc2ccccc2c1` (stereo not given in full), the z-score is -1.09.

Consider `O=C(NCc1ccc(F)cc1)[C@H]1C[C@H]2C(=O)N3CCC[C@H]3C(=O)N2[C@H]1c1ccc(O)cc1`, for which the z-score stood at 0.601.

On to `N#Cc1ccc(NN2C(C(O)C3CC=CCC3)C=CC3C(=O)N(c4ccccc4)C(=O)C32)cc1` (stereo not given), for which the z-score was -2.39.

Turning to `CCCNC(=O)[C@@]1(c2ccc([N+](=O)[O-])cc2)CC(=O)N(C(C)C)[C@@H]1c1ccc(CO)cc1`, the z-score is -1.85.

In the case of `CC(C)N1C(=O)C[C@@](C(=O)NCCN2CCOCC2)(c2ccc([N+](=O)[O-])cc2)[C@H]1c1ccc(CO)cc1`, the z-score was -2.46.

Take `C[N+](C)(C)CCCC[C@@H]1NC(=O)[C@H]2C[C@@H](C(=O)NCCCCCNC(=O)CS)[C@@H](c3cccc(OCCO)c3)N2C1=O`: the z-score came to 1.35.

In the case of `[N-]=[N+]=Nc1ccccc1[C@@H]1OC(c2ccc(OCCCO)cc2)=N[C@]1(Cc1ccccc1)C(=O)NCCN1CCOCC1`, the z-score was -2.13.

For the molecule `CCOC(=O)C[C@H]1[C@H](OC(=O)c2ccccc2-c2ccccc2)[C@@H](NC(=O)C2CCCCC2)c2cc(OCCCO)ccc2N1C(=O)c1ccc2ccccc2n1`, the z-score stood at 2.62.

Turning to `NC(=O)N1C(=O)C2C(C1=O)C1C=C(CCCO)C2C(c2ccc(CN3CCCC3)cc2)N1Cc1sc2ccccc2c1Cl` (stereo not given), the z-score worked out at 0.198.

For the molecule `CC(C)(C)N1CC=CC23O[C@@H]4/C=C\CCCOC(=O)C4[C@H]2C(=O)N(CCCO)[C@@H]3C1=O` (stereo not given in full), the z-score turned out to be 2.51.

With `CC(C)N1C(=O)c2ccccc2[C@](C)(C(=O)NCC(F)(F)F)[C@@H]1c1ccc(CO)cc1`, the z-score is 0.783.

`COc1ccc(C#Cc2ccc3c(c2)[C@]2(C(=O)N3)[C@H](C(=O)O)[C@H]3C(=O)O[C@H](c4ccccc4)[C@H](c4ccccc4)N3[C@@H]2c2ccccc2OCCO)cc1`: the z-score was -2.32.

With `CCCCCC1=C2CNC(Cc3ccccc3)(C(=O)OC)C=C2C(C)C1=O` (stereo not given), the z-score was -3.

Consider `CCCCCCc1nc(-c2ccc(-c3ccc(Cl)c(Cl)c3)o2)cc2c1[Si](C(C)C)(C(C)C)OC2`, for which the z-score is -7.11.

For the molecule `COC(=O)[C@H](Cc1ccccc1)N1CC2=CCCC=C[C@@H]2[C@H]1[C@H](O)Cc1ccccc1`, the z-score is -0.647.

Regarding `COC(=O)[C@@]1(Cc2ccc(F)cc2)[C@H]2c3cc(C(=O)N4CCCC4)n(CCc4ccccn4)c3C[C@H]2CN1C(=O)c1ccccc1`, the z-score is -0.188.

Regarding `O=C1N(CCS(=O)(=O)c2ccccc2)c2ccccc2C[C@]12N=C(c1ccc(OCCCO)cc1)O[C@@H]2c1ccccc1`, the z-score was 0.627.

As for `C=CCN1C(=O)[C@]2(O[C@H](CCn3cc([C@H](O)c4ccccc4)nn3)[C@@H]([Si](C)(C)c3ccc(OC)cc3)[C@@H]2C)c2cc(NC(=O)c3ccc(OC)cc3)ccc21`, the z-score is -0.0881.

In the case of `C=C(COC)C(=O)CC[C@@H](OC(C)=O)c1ccccc1OCCO`, the z-score is -1.38.

Regarding `COC(=O)[C@@]1(Cc2ccc(F)cc2)[C@H]2c3cc(C(=O)N4CCCC4)n(Cc4ccccn4)c3C[C@H]2CN1C(=O)c1ccccc1`, the z-score was -2.47.

As to `C=CCOC(=O)[C@@H]1[C@H]2C(=O)O[C@H](c3ccccc3)[C@H](c3ccccc3)N2[C@H](c2ccc(OCCOC(=O)[C@H]3C[C@H]4C(=O)NCC(=O)N4[C@H]3c3cccc(OCCO)c3)cc2)[C@@]12C(=O)Nc1ccc(I)cc12`, the z-score came to 1.55.

Consider `COC(=O)C[C@H]1O[C@@]2(C[C@@H]1[Si](C)(C)C)C(=O)N(C)c1ccccc12`, for which the z-score worked out at 1.21.

With `CN(C)CCCC[C@@H]1NC(=O)[C@@H]2C[C@H](C(=O)NCCCCCCNC(=O)CS)[C@H](c3ccc(O)cc3)N2C1=O`, the z-score is 0.873.

Consider `CCOC(=O)C1=CC[C@@H](c2ccc(OC)cc2)N(S(=O)(=O)c2ccc(C)cc2)[C@H]1CC`, for which the z-score was determined as 0.209.

For the molecule `C=C(CCCC)/C(=C/C[C@H](OC(=O)c1ccncc1)c1ccc(OCCO)cc1)c1cnc2ccccc2c1`, the z-score is -0.964.

Consider `COC(=O)[C@@]1(Cc2ccc(F)cc2)[C@H]2c3cc(C(=O)N4CCCC4)n(Cc4cc(F)cc5c4OCOC5)c3C[C@H]2CN1C(=O)c1ccccc1`, for which the z-score was 0.853.

On to `C=C(CCCC)C(=O)CC[C@H](OC(=O)c1ccccc1-c1ccccc1C(=O)O)c1ccc(OCCO)cc1`, for which the z-score is -1.59.

`C[N+](C)(C)CCCCNC(=O)[C@H]1C[C@H]2C(=O)N[C@@H](Cc3ccccc3)C(=O)N2[C@H]1c1cccc(OCCO)c1`: the z-score is -0.418.
